For test [1], the target named is Aldehyde dehydrogenase, mitochondrial (Homo sapiens) (UniProt P05091). Briefly: qHTS for Inhibitors of the Aldehyde Dehydrogenase Family (ALDH2) Primary screen (AID 2061308). Note: nearly all actives have a fitted effect of over 55% in size. The settings on record: ALDH2 enzyme inhibition qHTS, 1536-well; series mostly up to 56 µM. Background: In qHTS, concentration-response curves come from the screen itself.
Test [2] has as its target Retinaldehyde dehydrogenase 3 (Homo sapiens) (UniProt P47895). Briefly: qHTS for Inhibitors of the Aldehyde Dehydrogenase Family (ALDH1A3) Primary screen (AID 2061315). The settings on record: ALDH inhibition qHTS; series mostly up to 56 µM.

Inconclusive results are not listed. A call without a number means that no potency is given here. Active and inactive are the calls of the source. Calls come from the whole dose curve; as a rule, active = well fitted curve in the direction sought with a large enough effect; inconclusive = small, poorly fitted or top-dose-only effect, or another doubt; inactive = no such curve, though single readings can be large; an effect the other way counts as inactive or inconclusive.

Take `O=C(COC(=O)CNC(=O)c1ccccc1)Nc1ccccc1Cl`: the Potency entry in test [1] and in test [2] was “inactive” in each case.

On to `Cc1cccc(-n2cnc3cc(C(=O)N4CCCCC4)ccc32)c1`, for which the Potency result in test [1] and in test [2] was “inactive” throughout.

Turning to `CC(=O)Nc1sc2c(c1-c1cccc(N(C)C)c1)CCNC2`, the Potency result in test [1] and in test [2] was “inactive” throughout.

For `Cc1ccccc1-c1nnc(NC(=O)Nc2ccc3ccccc3c2)s1`, the Potency entry in test [1] and in test [2] was “inactive” in each case.

As to `COc1c/c(=C2\C=c3ccccc3=N2)[nH]/c1=C\c1[nH]c(C)cc1C`, the Potency entry in test [1] and in test [2] was “inactive” in each case.

For the compound `O=C(Nc1ccc(-c2nc3ccccc3[nH]2)cc1)c1ccc2c(c1)OCCO2`, the Potency entry in test [1] and in test [2] was “inactive” throughout.

In the case of `CC(=O)Nc1sc2c(c1Br)CCNC2`, the Potency result in test [1] and in test [2] was “inactive” each time.

In the case of `O=C(OCC#CCSc1nnc(-c2ccc3ccccc3c2)o1)c1cc2ccccc2s1`, the Potency entry in test [1] and in test [2] was “inactive” in each case.

Turning to `Cc1ccc(S(=O)(=O)Nc2ccccc2C(=O)Nc2ccc(-c3ccccc3)nn2)cc1`, the Potency entry in test [1] and in test [2] was “inactive” in each case.

With `COc1ccc(O)c(CNc2ccc(S(=O)(=O)Nc3nccs3)cc2)c1`, the Potency result in test [1] and in test [2] was “inactive” throughout.

As to `COc1ccc(-c2nc(Nc3ccc(F)c(F)c3)c3ccccc3n2)cc1`, the Potency result in test [1] and in test [2] was “inactive” throughout.

With `N#Cc1c(-c2cccc(C(F)(F)F)c2)no[n+]1[O-]`, the Potency result in test [1] and in test [2] was “inactive” in each case.

With `Cc1cc(N[S+](=O)([O-])c2ccc(NC(=O)Cc3ccc(F)c(C(F)(F)F)c3)cc2)no1`, the Potency result in test [1] and in test [2] was “inactive” in each case.

Turning to `Cc1cc2c(s1)c1cnn(Cc3ccc(F)cc3Cl)c(=O)c1n2C`, the Potency result in test [1] and in test [2] was “inactive” each time.

As to `C=C1C(=O)OC2CC(C)=C(C(C)CCCOC(C)=O)C(OC(=O)CC(C)CC)C12` (configuration not stated), the Potency entry in test [1] and in test [2] was “inactive” each time.

In the case of `CC1(C)C=Cc2c(ccc3c2N=C2C(C)(C)[C@@H]4C[C@]56CCCN5C(=O)[C@@]4(C[C@]23O)NC6=O)O1`, the Potency entry in test [1] and in test [2] was “inactive” each time.

With `O=C(Nc1ncc(Cc2ccc(C(F)(F)F)cc2)s1)c1ccc(-c2cccc([N+](=O)[O-])c2)o1`, the Potency entry in test [1] and in test [2] was “inactive” throughout.

As to `CCOc1cc(F)c(CCNC(=O)c2cc3sccc3n2Cc2ccccc2)cc1OCC`, the Potency result in test [1] and in test [2] was “inactive” each time.

As for `O=C(N/C=C/c1ccccc1)c1cccc([S+](=O)([O-])Nc2ccccc2F)c1`, the Potency result in test [1] and in test [2] was “inactive” each time.

Consider `Cc1nc(N2CCOCC2)c2nc(-c3ccccc3)n(CC(C)(C)CN(C)C)c2n1`, for which the Potency result in test [1] and in test [2] was “inactive” in each case.

Consider `COc1cc(NS(=O)(=O)c2ccc(C)cc2)c(C(=O)Nc2nc(-c3ccccc3)cs2)cc1OC`, for which the Potency entry in test [1] and in test [2] was “inactive” throughout.

For `O=C(O)CCc1cc(F)c(S(=O)(=O)N2CCN(S(=O)(=O)c3ccc4c(c3)OCCO4)CC2)cc1F`, the Potency result in test [1] and in test [2] was “inactive” throughout.

Take `Cc1cccc(-c2nnc(C)n2CCCn2ccnc2)c1[N+](=O)[O-]`: the Potency entry in test [1] and in test [2] was “inactive” in each case.

`NC(=O)C1CCN(c2nc(-c3ccccc3Br)cs2)CC1`: the Potency result in test [1] and in test [2] was “inactive” throughout.

Regarding `Cc1ccc(S(=O)(=O)N(C)c2cccc3cccnc23)cc1`, the Potency entry in test [1] and in test [2] was “inactive” each time.

As to `Cc1ccc(NC(=O)CN2C(=O)N/C(=C\c3cccn3-c3ccc(C(=O)NC#N)cc3)C2=O)cc1`, the Potency entry in test [1] and in test [2] was “inactive” in each case.

As to `Cc1ccc(C2=NN(CC(=O)N(C)C(C)c3ccco3)C(=O)C2)cc1` (configuration not stated), the Potency entry in test [1] and in test [2] was “inactive” in each case.

For `O=C(Nc1ccccc1F)c1ccc(O)c2ncccc12`, the Potency result in test [1] and in test [2] was “inactive” throughout.

Turning to `Cc1ccccc1-c1nc(NCc2ccc(-c3cccnc3)cc2)c2ccccc2n1`, the Potency result in test [1] and in test [2] was “inactive” in each case.

Take `Cc1ccc(S(=O)(=O)Nc2cnccc2C(=O)Nc2nc(-c3cc4ccccc4o3)cs2)cc1`: the Potency entry in test [1] and in test [2] was “inactive” each time.

Take `CCCn1c(C)nc2c(NCCCN(CCO)CCO)nc(C)nc21`: the Potency result in test [1] and in test [2] was “inactive” in each case.

For `O=C(Nc1ncc(-c2ccccc2)s1)c1ccc(-c2cccc([N+](=O)[O-])c2)o1`, the Potency entry in test [1] and in test [2] was “inactive” in each case.

For the compound `Nc1ccc(-c2cccc3c(=O)cc(N4CCOCC4)oc23)cc1`, the Potency result in test [1] and in test [2] was “inactive” throughout.

Consider `O=C(OCC#CCSc1nnc(-c2cccc3ccccc23)o1)c1ccc(Cl)cc1`, for which the Potency entry in test [1] and in test [2] was “inactive” in each case.

As to `Cc1ccc(-c2ccc(CNc3nc(-c4ccccc4C(C)C)ncc3F)cc2)cn1`, the Potency result in test [1] and in test [2] was “inactive” in each case.

With `O=C(Nc1ccc(F)c(C(F)(F)F)c1)Nc1nc(-c2ccncc2)cs1`, the Potency result in test [1] and in test [2] was “inactive” throughout.

In the case of `CC(=O)c1ccc(-c2csc(N3CCC(C(N)=O)CC3)n2)cc1`, the Potency result in test [1] and in test [2] was “inactive” each time.

As to `CC(C)c1ccccc1-c1ncc(F)c(NCC2CCN(c3cccnc3)CC2)n1`, the Potency entry in test [1] and in test [2] was “inactive” in each case.

As for `NC(=O)Nc1cc(-c2ccc(CN3CCOCC3)c(F)c2)sc1C(=O)N[C@H]1CCCNC1`, the Potency entry in test [1] and in test [2] was “inactive” throughout.

Consider `O=C(Nc1nc(-c2ccccc2)cs1)c1cccc(NS(=O)(=O)c2nccs2)c1`, for which the Potency entry in test [1] and in test [2] was “inactive” each time.

Turning to `O=C1CCc2cc(S(=O)(=O)Nc3ccc(-c4ccccc4)cc3)ccc2N1`, the Potency result in test [1] and in test [2] was “inactive” in each case.

For the origin of these results see PubChem BioAssay (NCATS).
